Assay outcomes deposited in PubChem BioAssay by several laboratories.
BoNT A protease – inhibitors of Botulinum neurotoxin A light chain protease. inhibition, % at 10 µM. multiplex microsphere protease substrate cleavage, flow cytometry. 360,000 compounds, 0.17% hits; further: plate controls were buffer without enzyme for full effect and enzyme alone for no effect
BoNT F protease – inhibitors of Botulinum neurotoxin F light chain protease; Multiplex microsphere protease cleavage assay, flow cytometry; inhibition, % at 10 µM; 360,000 compounds, 0.22% hits; AID 588497; in the data active means inhibition above about 35%, passing the limit was not always enough; inconclusive means no clear call, values can overlap the other calls; further: plate controls were buffer without enzyme for full effect and enzyme alone for no effect
MazF activator – activators of E. coli MazEF toxin-antitoxin RNase | P0AE70 | FAM/BHQ RNA-DNA oligo cleavage fluorescence, 5 h | 350,000 compounds, 0.32% hits | activation, % at 20 µM; in the data active means activation above about 50%
Target sequence (P0AE70 whole entry, looked up): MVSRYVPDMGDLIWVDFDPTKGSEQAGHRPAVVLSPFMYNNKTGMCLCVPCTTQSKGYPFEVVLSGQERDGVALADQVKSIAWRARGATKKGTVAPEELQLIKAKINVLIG
Autofluor counter – counter-screen for toxin protease inhibitors: compound fluorescence; compound autofluorescence counterscreen, microsphere flow cytometry; stronger effect = higher value; fluorescence intensity (concentration not given with the values); 360,000 compounds, 3.1% hits; in the data active means fluorescence intensity above about 16000; inconclusive means no clear call, values can overlap the other calls
Anthrax LF prot – blocks Bacillus anthracis lethal factor protease | inhibition, % at 10 µM | AID 588501 | 360,000 compounds, 0.12% hits | multiplex microsphere protease cleavage assay, LF; further: plate controls were buffer without enzyme for full effect and enzyme alone for no effect
Active calls of the source: *; ? = inconclusive; nt = no result given. Sampled rows, rich in hits. Any-hit rate of the full collection: about 3.7%. Unless noted, no stated cut-off is given here; in the data, active means inhibition above about 30%; inconclusive means no clear call, values can overlap the other calls; inactive means below that.

SMILES	BoNT A protease	BoNT F protease	MazF activator	Autofluor counter	Anthrax LF prot
COC(=O)CCCC[C@@H]1O[C@H](CCc2ccccc2)CC2=C1C(=O)OC(C)(C)O2	-0.2	1.5	nt	5583	0.2
O=C(Nc1ccc(Cl)c(Cl)c1)Nc1ccc(N2CCCC2)c(S(=O)(=O)Nc2ccccc2Cl)c1	-2.0	-11.8	14.4	4015	-0.4
Cc1ccc(C)c(NC(=S)NNC(=O)c2ccc(Br)o2)c1	-4.8	-5.1	1.3	21935*	-0.1
COc1ccc(N2C(=O)CC(n3cnc4ccccc43)C2=O)cc1 (stereo unspecified)	?	0.6	-4.4	22109*	1.3
COC(=O)[C@H](CCSC)NC(=O)Cn1cc(C)c(=O)[nH]c1=O	-0.2	0.7	12.1	3835	-2.7
COc1cc(C(=O)OCC(=O)Nc2ccc(F)cc2F)cc(OC)c1OC	?	-4.3	6.2	20961*	-10.2
COc1ccc(-c2ccc(C(=O)NCc3ccc(C(F)(F)F)cc3)c3occc23)c(C)c1	-0.7	-4.8	nt	4107	-5.2
CC(=O)N(C(C)=O)c1c(N2CCCC2)c2ccccc2oc1=O	-2.3	-1.1	3.9	4493	-9.1
Cc1ccccc1NC(=O)CSc1nc(N2CCCCC2)nc(N2CCCCC2)n1	?	-3.9	-6.0	22832*	-3.4
Cc1ccc(CN2CC(C(=O)N3CCN(S(=O)(=O)c4c(F)cccc4F)CC3)CC2=O)cc1 (stereo unspecified)	-4.4	0.6	-12.2	7163	0.4
O=C(CSCc1cnn(-c2ccccc2)c1-n1cccc1)N1CCN(Cc2ccccc2)CC1	?	8.5	-10.8	18611*	-2.8
CCC(=O)Nc1ccc2nc(SCC(=O)N3CCCC3)sc2c1	3.6	1.5	1.6	20940*	-18.3
CCn1ncc(/C=C/C(=O)Nc2c(C)nn(CC)c2C)c1C	1.1	2.0	-0.2	20272*	0.3
S=c1[nH]nc(Cc2ccccc2)n1-c1ccccc1	?	1.1	4.1	19172*	1.2
CC1(C)CC(=O)c2cn3nc(C(F)(F)F)nc3nc2C1	1.2	17.2	1.2	8301	2.0
CCC1CCCCN1CC(=O)c1c(C)[nH]c2cc(C)ccc12 (stereo unspecified)	-4.8	-31.1	0.5	4964	-3.2
CCN(CC)c1ccc(C=Nc2ccccc2)c(O)c1	26.0	28.3	-0.6	3510	25.3
CCOC(=O)c1cccc(NC(=O)c2cc3sccc3n2C)c1	?	-12.0	4.6	26158*	-3.7
O=C(OCC(=O)c1c[nH]c2ccccc12)c1ccc(F)c(S(=O)(=O)N2CCOCC2)c1	0.1	8.3	-1.1	3649	-0.7
CN(C)C(=S)Nn1c(-c2ccccc2)nc2ccccc2c1=O	0.0	-2.4	3.8	2059	-0.7
Cc1ccc(S(=O)(=O)N2CCC(C(=O)N3CCC[C@H]3C(=O)NCc3ccccc3)CC2)cc1	-4.8	-5.6	-3.7	21009*	-0.1
CCOC(=O)C1CCN(C(=O)c2cccc(C(=O)N3CCC(C(=O)OCC)CC3)c2)CC1	?	-3.4	-15.3	21616*	1.9
O=C1C=C(Nc2ccc(O)cc2)CC(c2ccco2)C1 (stereo unspecified)	?	-9.3	-12.2	23693*	-3.8
O=C(CSc1ncnc2c1oc1ccccc12)NCC1CCCO1 (stereo unspecified)	0.4	1.3	0.5	7999	2.2
CC1(C(=O)O)COC(c2ccc([N+](=O)[O-])cc2)OC1 (stereo unspecified)	0.4	-0.4	8.0	16243*	-0.8
SMILES	BoNT A protease	BoNT F protease	MazF activator	Autofluor counter	Anthrax LF prot
O=C(NCCO)C1(c2ccc(Cl)cc2)CCCC1	-2.0	-2.3	-9.6	24150*	-2.4
CCN(C(=O)c1cccs1)c1nc(-c2ccc(OC)cc2)cs1	0.0	-0.8	-8.3	4143	-2.9
CCS(=O)(=O)c1ccc(O)c(NC(=O)COc2ccccc2)c1	-0.4	2.0	5.9	11012	-0.8
Nc1c(C(=O)c2ccccc2)oc2ccccc12	-1.0	7.2	7.6	3626	-2.1
CCCCC1Cc2[nH]c(=S)[nH]c(=O)c2C(c2cccc3ccccc23)O1 (stereo unspecified)	-0.4	0.8	nt	5534	1.4
CNC(=O)N(C1=NCC(C)S1)c1ccc(F)cc1F (stereo unspecified)	?	-5.2	-0.5	23465*	-2.7
Cc1cc([N+](=O)[O-])c2[nH]c(C(=O)N/N=C/c3ccccc3C(=O)O)c(-c3ccccc3)c2c1	0.6	-1.1	-4.7	19535*	2.4
Clc1ccc(Cn2ccc(-c3ccc4c(c3)OCO4)n2)cc1Cl	-0.1	-2.0	1.8	23441*	-0.6
CC(NS(=O)(=O)c1ccccc1)C(c1cccs1)N1CCN(c2ccccc2)CC1 (stereo unspecified)	-3.6	-7.1	-4.2	17711*	-3.0
O=C(CCc1ccc(S(=O)(=O)NCCc2ccccc2)cc1)NCc1ccc2c(c1)OCO2	-2.8	-1.8	7.5	24716*	-0.8
CCCOc1ccc(C2C(=O)N(C3CCCCCC3)CC(=O)N2Cc2ccco2)cc1OC (stereo unspecified)	0.2	0.1	5.9	22488*	1.0
Cc1nc2ncnn2c(N2CCN(C(c3ccccc3)c3ccccc3)CC2)c1C	2.4	0.0	-0.8	18747*	-1.2
CC(C)(C)OC(=O)N/N=C/c1ccc(N2CCOCC2)s1	1.1	-8.3	226.0*	1950	-1.3
CC(C)(NO)/C(=N\O)c1ccccc1	0.4	5.7	20.2	2703	-2.5
O=C1CSC(=S)N1N=Cc1c(O)ccc2ccccc12	15.8	12.1	590.0*	3735	12.3
O=C(CCN1CCCCC1)Nc1ccc(Br)cc1C(=O)c1ccccc1	-3.3	-6.1	-2.2	5122	-14.9
Cc1cc(=O)[nH]c(SCCCOc2ccc3c(c2)CCC3)n1	0.2	-1.1	-2.3	23738*	3.3
Cc1cc(C)nc(NS(=O)(=O)c2ccc(NC(=O)c3cccs3)cc2)n1	0.5	15.7	-9.6	3573	6.0
Cc1ccc(S(=O)(=O)NC(=O)C2(C)CCN2C(=O)CCc2ccc(Cl)cc2Cl)cc1 (stereo unspecified)	0.2	0.5	nt	3668	3.1
O=C(Nc1ccc(N2CCOCC2)cc1)c1ccc(S(=O)(=O)N2CCCCC2)cc1	0.4	0.7	6.7	10575	-1.6
OCc1cccc(-c2csc(C(O)(c3ccccc3)C(F)(F)F)n2)c1 (stereo unspecified)	-0.1	-4.3	nt	3856	2.7
O=C(CCNS(=O)(=O)c1ccc(Br)s1)NC1CCCC1	-2.2	-1.4	-1.1	24053*	0.8
c1ccc(-c2oc3ncnc(NCCCN4CCOCC4)c3c2-c2ccccc2)cc1	-3.4	-6.5	-4.0	26085*	-3.5
Cc1cc(Cl)ccc1NC(=O)COC(=O)c1cc([N+](=O)[O-])ccc1N1CCOCC1	-187.1	-287.1	4.4	49183*	-43.9
CCCS(=O)(=O)NC(=O)C1(C)CCN(C(=O)c2cc(F)ccc2C)C1 (stereo unspecified)	0.5	-0.2	nt	3841	-2.8
Nc1ccc(CCCC(=O)NCc2cccnc2)cc1	0.7	4.5	7.8	3886	-7.0
COc1cc(C(=O)N2Cc3cc4ccccc4nc3C2C)cc(OC)c1OC (stereo unspecified)	-0.1	-3.5	-13.1	3537	-5.1
CC(C)(C)CC(=O)NC(=S)Nc1ccccc1C(F)(F)F	-2.6	-3.2	-6.1	24827*	-0.8
